An excerpt weighted towards active compounds, which were near 18% of everything screened.
IL1B secr inh – inhibitors of inflammasome signaling (IL-1 beta secretion); THP-1 LPS/ATP IL-1B secretion, AlphaLISA, 16 h; stronger effect = lower value; activity change, % at 57.5 µM; 360,000 tested, 4.7% active; in the data active = activity change below about -50%; inconclusive = mostly about -30% to -49%; note: % is set by controls: 0 for no effect and ±100 for the full control effect
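Secreted IL-1B measured by AlphaLISA bead assay after 16 h compound exposure of THP-1 cells; compounds (final up to 57.5 uM) added 1 h before LPS (250 ng/mL) and ATP (1.25 mM) stimulation; lower signal means less secretion.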
HepG2 tox – HepG2 cytotoxicity, counter-screen for TGF-b inhibitors | HepG2 CAGA-GFP viability, ATP luminescence, 18 h | Potency, µM (highest dose often 46.1 µM), inactives show at the top dose activity change, negative = cytotoxicity, most hits filed as cytotoxic | 410,000 tested, 0.76% active | AID 588856; note: potency is the fitted concentration of half-maximal effect
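CellTiter-Glo luminescence gave cytotoxicity after 18 hours at 37 degrees C. The cells were HepG2 CAGA-GFP in 1% FBS DMEM, stimulated with 500 pg/mL TGF-beta after compound addition. %Activity was normalised to no-cell wells (complete cell-killing) and DMSO (no toxicity), and curves were fitted and classified.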
DT40 TDP1 no CPT – qHTS for Inhibitors of human tyrosyl-DNA phosphodiesterase 1 (TDP1): qHTS in cells in absence of CPT | DT40 Tdp1-/- hTDP1 cells, no CPT, ATP luminescence, 48 h | Potency, µM (top dose mostly 46.2 µM), for the others: at the highest dose activity change, negative = growth inhibition, most hits filed as inhibitors | 420,000 tested, 15% active | AID 686978, 2013; note: potency is the fitted concentration of half-maximal effect; % is set by controls: 0 for no effect and ±100 for the full control effect; nearly all actives have a fitted effect of over 55% in size
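Chicken DT40 Tdp1-/- cells complemented with human TDP1, screened without camptothecin (DMSO vehicle only), 400 cells/well. Compounds pin-transferred, cells incubated at 37 °C for at least 48 hr. Growth read as ATP-dependent luminescence (CellTiter-Glo, 30 min at RT).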
TDP1 inh – blocks human tyrosyl-DNA phosphodiesterase 1; Q9NUW8; 350,000 tested, 0.28% active; Potency, µM (series often up to 130 µM), for inactives: at the top dose activity change, negative = inhibition, hits mostly inhibitors; recombinant TDP1, AlphaScreen DNA substrate cleavage; AID 485290; note: potency is the fitted concentration of half-maximal effect; % is set by controls: 0 for no effect and ±100 for the full control effect; nearly all actives have a fitted effect of over 40% in size
Target sequence (Q9NUW8 whole entry, looked up): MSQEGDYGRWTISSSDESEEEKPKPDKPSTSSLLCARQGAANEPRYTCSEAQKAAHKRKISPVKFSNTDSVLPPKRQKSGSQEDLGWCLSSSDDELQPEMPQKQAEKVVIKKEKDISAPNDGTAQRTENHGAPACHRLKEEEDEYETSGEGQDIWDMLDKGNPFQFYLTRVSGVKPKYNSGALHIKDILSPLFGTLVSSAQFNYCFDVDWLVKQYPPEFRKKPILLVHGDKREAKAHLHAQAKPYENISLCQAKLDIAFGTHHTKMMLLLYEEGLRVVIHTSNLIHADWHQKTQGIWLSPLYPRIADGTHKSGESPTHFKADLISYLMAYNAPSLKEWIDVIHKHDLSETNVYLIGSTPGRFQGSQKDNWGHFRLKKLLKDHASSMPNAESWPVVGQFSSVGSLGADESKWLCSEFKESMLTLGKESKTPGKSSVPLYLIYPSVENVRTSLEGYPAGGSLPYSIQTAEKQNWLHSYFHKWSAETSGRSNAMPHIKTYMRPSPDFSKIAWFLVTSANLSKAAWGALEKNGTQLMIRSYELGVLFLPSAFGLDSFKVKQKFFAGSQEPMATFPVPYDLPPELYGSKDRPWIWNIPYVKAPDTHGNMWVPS
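Signal: AlphaScreen proximity between streptavidin donor and anti-FITC acceptor beads on intact substrate. Reaction: Tdp1 1 nM, substrate 15 nM final, 5 min RT after 15 min compound preincubation.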
DT40 TDP1 CPT – growth inhibition of DT40 Tdp1-/-;hTDP1 cells with camptothecin (screen for TDP1 inhibitors); chicken DT40 Tdp1-/-;hTDP1 cells + 20 nM CPT, ATP luminescence, 48 h; Potency, µM (highest dose often 46.2 µM), without a hit: at the top dose activity change, negative = growth inhibition, usual class: inhibitors; 420,000 tested, 12% active; AID 686979; note: potency is the fitted concentration of half-maximal effect; % is set by controls: 0 for no effect and ±100 for the full control effect; nearly all actives have a fitted effect of over 55% in size
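Cell growth measured by CellTiter-Glo luminescence after a minimum 48 h, 37 C compound exposure with 20 nM CPT in Tdp1-knockout DT40 cells stably expressing hTDP1, seeded 400/well; qHTS titration format.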
TGFb inhibitor – TGF-b pathway inhibition | HepG2 CAGA-GFP TGF-b/SMAD3 reporter, GFP fluorescence, 18 h; TGF-beta stimulated, 500 pg/mL final | Potency, µM (doses to about 46.1 µM), inactives show top-dose activity, negative = inhibition, usual class: inhibitors | 410,000 tested, 1.2% active | AID 588855; note: potency is the fitted concentration of half-maximal effect; % is set by controls: 0 for no effect and ±100 for the full control effect; nearly all actives have a fitted effect of over 65% in size
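GFP signal (ex488/em500-530) from TGF-beta-stimulated HEPG2 CAGA-GFP cells, 500 pg/mL final, 18 h at 37 degrees C in DMEM plus 1% FBS, normalized to unstimulated and DMSO-stimulated controls.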
* hit, by the source's call; ? = inconclusive; nt = no result shown; [ ] = another dose, or the depositor's remark. Unless noted, calls come from the whole dose curve; as a rule, active = well fitted curve in the direction sought with a large enough effect; inconclusive = small, poorly fitted or top-dose-only effect, or another doubt; inactive = no such curve, though single readings can be large; an effect the other way counts as inactive or inconclusive.

SMILES	IL1B secr inh	HepG2 tox	DT40 TDP1 no CPT	TDP1 inh	DT40 TDP1 CPT	TGFb inhibitor
CCOc1ccccc1-c1nc(-c2cc3ccccc3nc2OC)no1	-5.4	-3.0%	23.1µM*	-5.1%	16.4µM*	9.6%
O=C(Nc1nc2c(s1)CN(Cc1ccccc1)CC2)C1CCCC1	-0.2	-3.2%	?	10.0%	?	11.6%
CCOC(=O)CSC1=NC(=O)/C(=C/c2ccc(OC)cc2)S1	-85.7*	-40.8%	1.3µM*	-2.3%	1.46µM*	?
Cc1noc(C)c1COC(=O)CCN1c2ccccc2Sc2ccccc21	-16.3	-8.0%	20.6µM*	4.1%	?	-0.1%
COc1cccc(-c2c(C(=O)N/N=C/c3sccc3C)nnn2-c2nonc2N)c1	-54.5*	-36.0%	3.8%	1.3%	-8.4%	?
O=C(Cn1c2ccccc2c2nc3n(c(=O)c21)CCCS3)Nc1ccccc1	?	-11.6%	?	5.3%	13µM*	?
O=C(CN1CC[n+]2c(-c3ccccc3)csc21)c1ccc(Br)cc1	-54.1*	-9.8%	2.06µM*	0.0%	2.91µM*	17.7%
COc1cc(C(=O)NC(=S)Nc2ccc3ccccc3c2)cc(OC)c1OC	52.5	-29.4%	23.1µM*	nt	23.1µM*	-18.2%
O=C(NC1CCS(=O)(=O)C1)c1ccc(S(=O)(=O)N2CCCCC2)cc1 (configuration not stated)	5.7	3.4%	2.6%	6.2%	0.9%	-26.5%
CC(O)(c1ccccc1)c1ccc2ccccc2n1 (configuration not stated)	0.0	15.2%	-6.9%	nt	-1.7%	16.9%
COc1ccccc1NC(=O)N1CCN(c2cccc(C(F)(F)F)c2)CC1	-14.5	4.8%	?	2.1%	?	-6.1%
COc1ccc(S(=O)(=O)Nc2ccc(N3CCOCC3)nc2)cc1	14.2	4.8%	?	8.2%	-18.7%	-0.6%
COCC1=C2c3ccccc3[C@H](C[N+](=O)[O-])C(C(=O)OC)(C(=O)OC)C[C@@H]2n2c(=O)n(-c3ccccc3)c(=O)n2C1	nt	nt	nt	7.5%	nt	nt
Cc1oc(-c2ccccc2NC(=O)c2ccccc2)nc1CNC(=O)c1cccc(-n2cccn2)c1	nt	nt	-7.6%	nt	-15.8%[9.04 µM]	nt
Cc1cccc(NC(=O)COC(=O)CN2C(=O)c3ccccc3C2=O)c1C	13.2	2.0%	-4.1%	nt	-28.4%	-1.9%
Cn1cnc2c(SCc3ccccc3)ncnc21	-10.7	11.8%	-6.6%	nt	-4.2%	19.2%
CCC(c1nnc(SCC(=O)NC2CCCCC2)n1Cc1ccccc1)N(C)C (configuration not stated)	8.0	-5.9%	-6.4%	nt	7.6%	9.4%
O=C(NCc1cccs1)c1ccc(CSc2nc3ccncc3n2Cc2ccccc2)cc1	nt	-20.0%	18.4µM*	5.1%	?	?
Cc1ccc(OCc2cc(C(=O)N(C)CCc3ccccn3)no2)cc1C	14.2	-2.0%	?	6.8%	25.9µM*	-11.8%
Cc1ccc2cccnc2c1N	14.8	-0.4%	-13.6%	2.4%	-3.5%	11.9%
Cc1ccc(-n2ncc3c(N4CCCC4)ncnc32)c(C)c1	0.0	-12.4%	-7.8%	9.8%	-3.5%	4.7%
O=C(O)c1ccc(N/N=C/c2ccc(-c3ccc(Cl)cc3Cl)o2)cc1	4.0	-8.6%	?	1.2%	16.4µM*	?
COc1ccc(OC)c(NC(=O)C2(C)CCN2C(=O)Cc2ccc(Cl)cc2Cl)c1 (configuration not stated)	-1.4	-2.8%	18.4µM*	nt	20.6µM*	-24.4%
Cc1c(C(=O)N2CCOCC2)[nH]c2c1C(=O)CC(c1ccc(Cl)cc1)C2 (configuration not stated)	-17.0	3.1%	-41.0%	2.0%	-26.0%	4.2%
Fc1cccc(/C=N/Nc2nc3ccccc3[nH]2)c1	-91.2*	-21.2%	?	7.7%	?	-24.6%
SMILES	IL1B secr inh	HepG2 tox	DT40 TDP1 no CPT	TDP1 inh	DT40 TDP1 CPT	TGFb inhibitor
COc1ccc(CC(=O)N2CCc3cc(OC)c(OC)cc3C2C)c(OC)c1 (configuration not stated)	21.6	-4.8%	?	nt	?	7.2%
COc1cccc(/C=C/c2cnc3ccccc3n2)c1OC	nt	-26.2%	20µM*	nt	?	9.6%
COCCCN(Cc1cc(OC)c(OC)c(OC)c1)C(=S)Nc1cccc(Cl)c1	-25.1	-19.1%	9.2µM*	nt	?	-10.3%
Cc1cccc(-c2nc(CN3CCCC(C(=O)NC4CCCC4)C3)c(C)o2)c1 (configuration not stated)	-23.9	-22.1%	11.6µM*	3.1%	?	-5.5%
O=c1ccc2cc(O)c(O)cc2o1	19.1	-15.5%	?	0.0%	16.4µM*	3.0%
C[C@@H]1CN([C@@H](C)CO)C(=O)c2cc(C#CCN(C)C)cnc2O[C@H]1CN(C)Cc1ccc2c(c1)OCO2	-15.5	4.5%	1.5%	nt	21.4%	17.7%
COc1ccc2c(c1)C[C@]1(C)c3ccccc3C(=O)N(Cc3ccccc3)[C@H]21	-11.8	-15.8%	6.31µM*	nt	16.4µM*	11.2µM*
COc1ccc(C(=O)N2CCc3cc(OC)c(OC)cc3C2COc2ccccc2OC)cc1 (configuration not stated)	nt	0.8%	29.1µM*	13.0%	16.4µM*	-22.1%
CCc1ccc(N2CC(C(=O)OCC(=O)N(CC)c3c(N)n(Cc4ccccc4)c(=O)[nH]c3=O)CC2=O)cc1 (configuration not stated)	6.3	6.5%	-4.4%	nt	4.4%	16.6%
O=S1(=O)C=CC(Nc2cccc(Cl)c2)C1 (configuration not stated)	-89.4*	-3.0%	-18.4%	0.0%	-13.6%	0.6%
CC(C)(Oc1ccc(Cl)cc1)C(=O)NCC(c1cccs1)N1CCOCC1 (configuration not stated)	-7.1	-7.5%	18.4µM*	-11.1%[0.505 µM]	?	-3.5%

High-throughput results from PubChem BioAssay.
